According to PubChem BioAssay:

Test: MM1S cell viability effects, profiling panel, calcein-AM fluorescence, 48 h, basal (AID 1165);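 also: viability of MM1S multiple myeloma cells under basal unstimulated conditions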
Details: higher = more signal
Also: test concentration not given here.

Q: For `O=C1[C@H]2[C@H]3[C@H](O)[C@H](O)CC(=NOCc4ccccc4)[C@H]3CC[C@H]2C(=O)N1C1CCCCC1`, which z-score is on record?
A: -0.618

Q: With `CCOC(=O)CCN1C(=O)[C@H]2[C@H]3[C@H](O)[C@H](O)CC(=NOCC=C(C)CCC=C(C)C)[C@H]3CC[C@H]2C1=O` as the compound, how does the z-score read?
A: 0.345

Q: With `CC(=O)OC[C@H]1O[C@H](CC=NOC(C)CN2CCCc3nc(C)c(C)cc32)C=C[C@@H]1OC(C)=O` (stereo partly drawn) as the compound, how does the z-score read?
A: -2.94

Q: Which z-score does the source give for `CCOC(=O)[C@H](CC(C)C)NC(=O)CCC1CC(OC(=O)NCc2ccc3c(c2)OCO3)CC2(CCCC(COC(=O)NCCc3ccccc3OC)O2)O1` (stereo partly drawn) here?
A: -1.32

Q: For `COc1ccc(COC(=O)NN=C2C[C@@H](O)[C@@H](O)[C@@H]3[C@@H]4C(=O)N(Cc5ccc6c(c5)OCO6)C(=O)[C@@H]4CC[C@H]23)cc1`, which z-score is on record?
A: 0.311

Q: For `COc1cccc([C@H](O)Cn2cc(-c3ccc(CON=C(C)C)cc3)nn2)c1`, which z-score is on record?
A: 1.22

Q: Which z-score does the source give for `CO[C@@H]1C=CCC(=O)N[C@@H](C)C(=O)OC[C@@H](NS(=O)(=O)c2ccc(C)cc2)[C@H](C)C=CCC(=O)OC[C@H]1C` here?
A: -0.0903

Test: basal RPMI8226 viability, no added stimulus, profiling panel, cell-based, calcein-AM fluorescence, 48 h, PK04 Diversity Set (AID 1166);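 also: cells grown under basal conditions without added stimulus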
Details: RPMI8226 myeloma viability, higher = more signal

Q: Which z-score does the source give for `COC(=O)CC=C[C@@H](C)[C@@H](C=NOC[C@@H](C)[C@H](OCc1ccccc1)C(C)C)NS(=O)(=O)c1ccc(C)cc1` here?
A: -0.96

Q: For `COc1cccc([C@H]2Oc3ccc(OC)cc3C(=NO[C@@H](C)c3cc(-c4c(C)cc(C)cc4C)no3)[C@@H]2O)c1`, which z-score is on record?
A: -0.845

Q: With `CCN1C(=O)[C@H]2[C@H]3[C@H](O)[C@H](O)CC(=NNC(=O)OCc4ccccc4)[C@H]3CC[C@H]2C1=O` as the compound, how does the z-score read?
A: 0.507

Q: With `CC(=O)OC[C@H]1O[C@H](CCON=C(C)CCN2CCCc3nc(C)c(C)cc32)C=C[C@@H]1OC(C)=O` as the compound, how does the z-score read?
A: -1.27

Q: With `CCOC(=O)[C@H](Cc1ccccc1)NC(=O)CCC1CC(OC(=O)NCc2cccc3ccccc23)CC2(CCCC(COC(=O)NCCOc3ccccc3)O2)O1` (stereo partly drawn) as the compound, how does the z-score read?
A: -0.634

Q: With `CC(CCN1CCCc2nc(C)c(C)cc21)=NOC[C@@H](O)COCc1ccco1` as the compound, how does the z-score read?
A: -0.441

Q: Which z-score does the source give for `CC(CCC(=O)OC[C@H]1O[C@H](C#Cc2ccccc2)C=C[C@@H]1Oc1ccc(C)cc1)=NO[C@H](C)c1cn([C@@H]2COC[C@H]2O)nn1` here?
A: -2

Q: For `C[C@H]1C=CCC(=O)OC[C@H](C)C(=O)N2CCC[C@H]2C(=O)OC1`, which z-score is on record?
A: 0.0245

Q: With `CC(=O)OC[C@H]1O[C@@H](ON=C2[C@H]3CCn4c(=O)n(-c5ccccc5)c(=O)n4[C@H]3[C@H](O)[C@@H]3O[C@H]23)[C@H](OC(C)=O)[C@@H](OC(C)=O)[C@@H]1OC(C)=O` as the compound, how does the z-score read?
A: -0.105

Q: Which z-score does the source give for `C[C@@H](c1ccccc1)N1C(=O)[C@H]2[C@H]3[C@H](O)[C@H](O)CC(=NNC(=O)OCc4ccccc4)[C@@H]3CC[C@H]2C1=O` here?
A: -0.253

Q: With `CCOC(=O)CCN1C(=O)[C@H]2[C@H]3[C@H](O)[C@H](O)CC(=NNC(=O)OCC)[C@H]3CC[C@H]2C1=O` as the compound, how does the z-score read?
A: -3.78

Q: For `O=C1[C@H]2[C@H]3[C@H](O)[C@H](O)CC(=NOC[C@@H](O)COCc4ccco4)[C@@H]3CC[C@H]2C(=O)N1C1CCCCC1`, which z-score is on record?
A: -0.002

Q: Which z-score does the source give for `CC(=O)OC[C@H]1O[C@H](CCON=C(C)C)C=C[C@@H]1OC(C)=O` here?
A: -1.12

Q: Which z-score does the source give for `COC(=O)[C@@H]1CC[C@H](C)[C@@H](c2ccc(C)cc2)N1C(=O)c1ccc(C=NOC[C@H]2O[C@H](c3ccccc3)C=C[C@@H]2Oc2ccc(OC)cc2)cc1` here?
A: -0.537

Q: Which z-score does the source give for `C=C(C)C(=O)OC[C@H]1CN2[C@@H](CC[C@@H](C)[C@@H]2c2ccc(Br)cc2)C(=O)O1` here?
A: -1.34

Q: Which z-score does the source give for `CCOC(=O)[C@H](Cc1ccccc1)NC(=O)CCC1CC(OC(=O)NCc2cccc3ccccc23)CC2(CCCC(COC(=O)NCCc3ccccc3OC)O2)O1` (stereo partly drawn) here?
A: -1.39

Q: For `CCOC(=O)[C@H](CC(C)C)NC(=O)CCC1CC(OC(=O)NCc2ccc3c(c2)OCO3)CC2(CCCC(COC(=O)NCCC(C)C)O2)O1` (stereo partly drawn), which z-score is on record?
A: 0.403

Q: With `CC(C)CON=C1C[C@@H](O)[C@@H](O)[C@@H]2[C@@H]3C(=O)N(C(C)(C)C)C(=O)[C@@H]3CC[C@@H]12` as the compound, how does the z-score read?
A: -0.289

Q: Which z-score does the source give for `COc1ccc(O[C@H]2C=C[C@@H](c3ccccc3)O[C@@H]2COC(=O)CCC(C)=NOC[C@@H](O)COCc2ccco2)cc1` here?
A: 0.107

Q: With `CC(C)(C)N1C(=O)[C@H]2[C@H]3[C@H](O)[C@H](O)CC(=NOC[C@@H](O)COCc4ccco4)[C@@H]3CC[C@H]2C1=O` as the compound, how does the z-score read?
A: -1.63

Q: Which z-score does the source give for `CC(CCN1CCCCc2nc(C)c(C)cc21)=NO[C@@H](C)c1cc(-c2c(C)cc(C)cc2C)no1` here?
A: -3.77

Q: Which z-score does the source give for `COC(=O)[C@H](C)NC(=O)CC=C[C@@H](C)[C@@H]1C=C[C@H](O)[C@@H](CO)O1` here?
A: -0.859

Q: With `CCN1C(=O)[C@H]2[C@H]3[C@H](O)[C@H](O)CC(=NOC[C@@H](O)COCc4ccco4)[C@H]3CC[C@H]2C1=O` as the compound, how does the z-score read?
A: -0.229

Q: For `O=C1[C@H]2[C@H]3[C@H](O)[C@H](O)CC(=NOC[C@@H](O)COCc4ccco4)[C@@H]3CC[C@H]2C(=O)N1Cc1ccc2c(c1)OCO2`, which z-score is on record?
A: 0.677

Q: For `Cc1ccc(S(=O)(=O)N[C@@H]2COC(=O)CC=C[C@@H](C)[C@H](NS(=O)(=O)c3ccc(C)cc3)COC(=O)[C@H](C)NC(=O)CC=C[C@H]2C)cc1`, which z-score is on record?
A: 0.158

Q: For `COC(=O)CC=C1c2ccccc2[C@H](OC)[C@H]1C`, which z-score is on record?
A: -1.22

Q: Which z-score does the source give for `CCN(CC)CC(O)CN1CCCCc2nc(C)c(C)cc21` (stereo not drawn) here?
A: 0.378

Q: Which z-score does the source give for `CC(C)CON=C1C[C@@H](O)[C@@H](O)[C@@H]2[C@@H]3C(=O)N(Cc4ccccc4)C(=O)[C@@H]3CC[C@H]12` here?
A: -0.48

Q: With `COc1ccc(OC[C@H]2CN3[C@@H](CC[C@@H](C)[C@@H]3c3ccc(Br)cc3)C(=O)O2)cc1` as the compound, how does the z-score read?
A: -1.2

Q: With `O=C1[C@H]2[C@H]3[C@H](O)[C@H](O)CC(=NOCc4ccccc4)[C@H]3CC[C@H]2C(=O)N1C1CCCCC1` as the compound, how does the z-score read?
A: -0.498

Q: For `CCOC(=O)CCN1C(=O)[C@H]2[C@H]3[C@H](O)[C@H](O)CC(=NOCC=C(C)CCC=C(C)C)[C@H]3CC[C@H]2C1=O`, which z-score is on record?
A: 0.15

Q: With `CC(=O)OC[C@H]1O[C@H](CC=NOC(C)CN2CCCc3nc(C)c(C)cc32)C=C[C@@H]1OC(C)=O` (stereo partly drawn) as the compound, how does the z-score read?
A: -0.639

Q: With `CCOC(=O)[C@H](CC(C)C)NC(=O)CCC1CC(OC(=O)NCc2ccc3c(c2)OCO3)CC2(CCCC(COC(=O)NCCc3ccccc3OC)O2)O1` (stereo partly drawn) as the compound, how does the z-score read?
A: -0.312

Q: Which z-score does the source give for `COc1ccc(COC(=O)NN=C2C[C@@H](O)[C@@H](O)[C@@H]3[C@@H]4C(=O)N(Cc5ccc6c(c5)OCO6)C(=O)[C@@H]4CC[C@H]23)cc1` here?
A: -0.0157

Q: For `COc1cccc([C@H](O)Cn2cc(-c3ccc(CON=C(C)C)cc3)nn2)c1`, which z-score is on record?
A: 0.157

Q: For `CO[C@@H]1C=CCC(=O)N[C@@H](C)C(=O)OC[C@@H](NS(=O)(=O)c2ccc(C)cc2)[C@H](C)C=CCC(=O)OC[C@H]1C`, which z-score is on record?
A: -0.431
